High-throughput results deposited in PubChem by National Center for Advancing Translational Sciences (NCATS).
This is a sample that favours compounds with a hit; in the whole collection about 7.4% have one here.
Luc counter = blocks Kinase-Glo luciferase, a counter-screen artifact. Kinase-Glo luciferase, ATP luminescence, 8 min. Q27757. hit rate 0.28% among 200,000. Potency, µM (doses to about 38.3 µM), inactives show at the top dose activity change, negative = inhibition, usual class: inhibitors; also: % is scaled to controls: 0 for no effect and ±100 for the full control effect; nearly all actives have a fitted effect of over 60% in size
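Compound is pinned into ATP-containing buffer (10 uM ATP, imidazole pH 7.2, 7 mM MgCl2). Kinase-Glo luciferase reagent is then added. Light output is recorded following an 8-min room-temperature incubation.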
Rab9 prom act = activates the Rab9 promoter; Huh7 Rab9 promoter-luciferase reporter, luminescence, 24 h; Potency, µM (doses to about 9.22 µM), without a hit: top-dose activation, negative = inhibition, actives largely listed as activators; hit rate 2.8% among 320,000; also: % of control where 0% means no effect; nearly all actives have a fitted effect of over 60% in size
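Luminescence from Amplite-detected luciferase (10 minutes, ambient) reports Rab9 promoter activation. Before that, stable Rab9-luciferase Huh7 cells (1500/well, reduced-serum OP-MEM I plus 10% FBS) were exposed to compound for 24 hours at 37C.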
ELG1 genotox = genotoxicity induction in ELG1-luciferase HEK293T cells; Potency, µM (highest dose often 46 µM), for the others: top-dose activity change, positive = activation, hits mostly activators; AID 504466; hit rate 1.3% among 330,000; HEK293T ELG1-luciferase reporter, luminescence, 16 h; also: % of control where 0% means no effect; nearly all actives have a fitted effect of over 60% in size
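Cells (2,000/well) expressing the ELG1-luciferase fusion are dosed by pin tool and kept 16 hr at 37 °C, 5% CO2. Signal comes from ONE-Glo luciferase reagent after 30 min at room temperature.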
SMN2 splice up = increases expression of the SMN2 splice variant | HEK293 SMN2-luciferase splicing reporter, luminescence, 30-36 h | Potency, µM (top dose mostly 46.1 µM), inactives show at the top dose activity change, positive = activation, most hits filed as activators | hit rate 2.8% among 210,000; also: % of control where 0% means no effect; nearly all actives have a fitted effect of over 55% in size
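qHTS luciferase splicing reporter: luminescence rises when SMN2 exon 7 is included in transfected HEK293 cells. Compound exposure lasted 30-36 h at 37C, with 4.5 mM final sodium butyrate as control, followed by a ONE-Glo read.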
NPC1 promoter act = activates the NPC1 promoter; AID 485313; hit rate 2.4% among 320,000; Huh7 NPC1 promoter luciferase reporter, 24 h; Potency, µM (series often up to 9.22 µM), without a hit: top-dose activation, hits mostly activators; also: % of control where 0% means no effect; nearly all actives have a fitted effect of over 60% in size
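Stable NPC1-promoter luciferase Huh7 line; cpd (DMSO) 24 h, 37 °C, 5% CO2; Amplite luciferase reagent 10 min RT; luminescence readout. qHTS format.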
FLuc counter = counter-screen for miR-21 project: firefly luciferase inhibitors or activators; AID 588342; Potency, µM (titrated, usually from 57.5 µM), inactives show at the top dose activity change, negative = inhibition, most hits filed as inhibitors; purified FLuc, Km substrates, luminescence inhibition; P08659; hit rate 6.9% among 360,000;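 also: plate controls were vehicle for no effect and reference inhibitor for full effect; nearly all actives have a fitted effect of over 55% in size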
Target sequence (P08659 whole entry, looked up): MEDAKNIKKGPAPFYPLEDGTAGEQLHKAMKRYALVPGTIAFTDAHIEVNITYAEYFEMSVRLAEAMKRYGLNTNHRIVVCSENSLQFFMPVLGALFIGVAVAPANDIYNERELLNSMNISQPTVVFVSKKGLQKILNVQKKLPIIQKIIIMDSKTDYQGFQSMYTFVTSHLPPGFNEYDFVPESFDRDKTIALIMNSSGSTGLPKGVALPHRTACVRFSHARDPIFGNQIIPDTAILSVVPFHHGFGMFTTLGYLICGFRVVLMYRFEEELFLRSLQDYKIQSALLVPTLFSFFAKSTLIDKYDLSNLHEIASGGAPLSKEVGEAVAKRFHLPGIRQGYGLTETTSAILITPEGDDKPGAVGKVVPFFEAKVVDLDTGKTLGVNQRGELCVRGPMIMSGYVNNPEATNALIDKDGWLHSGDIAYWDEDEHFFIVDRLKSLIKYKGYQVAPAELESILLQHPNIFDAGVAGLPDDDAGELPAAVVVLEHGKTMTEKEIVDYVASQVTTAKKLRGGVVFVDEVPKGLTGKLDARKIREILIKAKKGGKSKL
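Purified P. pyralis luciferase (10nM final) with 10uM D-luciferin and 10uM ATP (Km levels) in 50mM Tris acetate pH 7.5, 10mM Mg acetate, 0.01% Tween-20, 0.05% BSA; qHTS 6-point titration, ~60 µM downward; luminescence read.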
An asterisk follows results filed as active; ? = inconclusive; · = no result shown; [ ] = dose if it differs, or a comment. Calls follow the shape of the dose curve; as a rule, active = well fitted curve in the direction sought with a large enough effect; inconclusive = small, poorly fitted or top-dose-only effect, or another doubt; inactive = no such curve, though single readings can be large; an effect the other way counts as inactive or inconclusive. Potency is read from the fitted curve at half-maximal effect.

SMILES	Luc counter	Rab9 prom act	ELG1 genotox	SMN2 splice up	NPC1 promoter act	FLuc counter
CC(C)CC(=O)Nc1ccc2nn(-c3ccccc3)nc2c1	1%	1.6µM*	?	6.3µM*	1.6µM*	2.7µM*
COc1ccc(OCCSc2ncn[nH]2)cc1	-4%	?	13%	·	?	13µM*
CCSC1=NC2(CCN(C(=O)NC3CCCCC3)CC2)N=C1c1ccc(C)cc1	·	·	·	·	·	2%
COc1cc(O)cc2occ(-c3ccc(O)cc3)c(=O)c12	·	2%	17%	·	12%	?
Cc1nn(CC(=O)Nc2ccc3c(c2)nc(CCN2CCCCC2)n3C)c(=O)c2ccccc12	-4%	4%	-3%	19%	-1%	0%
CCN(CC)c1ccc(/C=C2\C(=N)N3N=C(CC(=O)N4CCOCC4)SC3=NC2=O)cc1	·	4%	10%	·	24%	27µM*
CCN(CC)C(=O)CSc1nc(N)c(C(=O)Nc2ccc(OC)cc2)s1	-3%	-2%	-4%	-23%	1%	24µM*
COc1ccc(/C=N/Nc2ccccc2C(=O)O)cc1Cn1cc([N+](=O)[O-])cn1	·	22%	12%	·	27%	19µM*
O=C(N/N=C/c1ccc(Br)s1)c1c[nH]c2ccccc12	-1%	2.8µM*	3%	8.9µM*	3.5µM*	21µM*
COc1cc(NC(=O)c2nccnc2N)cc(C(=O)Nc2cccc(C(F)(F)F)c2)c1	·	-6%	6%	·	-3%	11µM*
O=C(Nc1ccc2c(c1)OCO2)Oc1ccccc1	-11%	·	·	-7%	·	11µM*
S=c1[nH]c(-c2ccccc2)cn1/N=C/c1ccccc1Br	1%	25%	-4%	5%	29%	13µM*
O=C1c2ccccc2C(=O)C1c1nccc2ccccc12	8.9µM*	1.3µM*	0.082µM*	0.63µM*	3.2µM*	0.15µM*
CCc1nnc(NS(=O)(=O)c2ccc(NC(=O)c3ccc(S(=O)(=O)N(CC)CC)cc3)cc2)s1	·	-5%	-1%	·	-2%	4%
CCC(=O)Nc1cccc(NC(=O)c2ccc3c(c2)OCCO3)c1	-9%	?	7%	13µM*	?	17µM*
O=C(CCSc1nnc(-c2ccccc2)o1)N1CCOCC1	2%	3%	3%	?	10%	?
Cn1nnnc1SCc1csc(Nc2ccccc2)n1	4%	4µM*	?	1%	?	?
CCc1ccccc1Nc1cc(C(=O)NCCc2ccccc2)c2ccccc2n1	·	·	·	13%	·	0%
Cc1ccc(C(=O)NC2CCSC2=O)cc1 (stereo not given)	-5%	-8%	6%	-15%	0%	4%
COc1ccc(S(=O)(=O)N2CCC(N3CCN(Cc4ccc(F)cc4)C(=O)C3=O)CC2)cc1	·	·	·	·	·	-1%
CCn1nnc(NC(=O)c2sc3ccccc3c2Cl)n1	-5%	?	21µM*	11µM*	2.2µM*	9.5µM*
O=C(c1ccccc1-c1nc2ccccc2[nH]1)N1CCCCC1	-1%	1%	-1%	8%	0%	3%
Cc1[nH]n(-c2cccc(Cl)c2)c(=O)c1C=NCC(C)C	-1%	2.8µM*	21µM*	13µM*	3.2µM*	24µM*
Cc1[nH]c2ccccc2c1/C=C(\C#N)C(=O)NC1CC1	·	?	?	·	?	17µM*
O=C(NCc1ccco1)c1ccc(-c2ccc(Cl)cc2)o1	-6%	25%	3%	-10%	18%	15µM*
SMILES	Luc counter	Rab9 prom act	ELG1 genotox	SMN2 splice up	NPC1 promoter act	FLuc counter
CCCCC(=O)Nc1cccc(-c2nc3ncccc3o2)c1	-5%	5%	0%	-29%	-1%	-16%
Cc1ccc2c(c1)N(C(=O)CCC(=O)NCc1cccs1)CCO2	·	·	·	·	·	-5%
CCCCNC(=O)CCn1c(=O)c2ccccc2n(Cc2ccccc2C#N)c1=O	·	·	·	-8%	·	-2%
Cc1ccc(-c2nc(-c3ccccc3)no2)cc1	-29%	1.3µM*	0.65µM*	8%	1µM*	0.21µM*
Cc1cc(C)c(NC(=O)Cn2c(=O)nc(-c3ccccc3)c3cc(Cl)ccc32)c(C)c1	·	·	·	·	·	-13%
Cc1cccc(NC(=O)C(Cc2ccccc2)n2cccc2)c1C (stereo not given)	·	·	·	-17%	·	-4%
CC(Oc1ccc(Cl)cc1Cl)C(=O)Nc1ccc2oc(-c3ccncc3)nc2c1 (stereo not given)	-1%	-9%	-8%	·	-8%	-1%
Cc1ccccc1-c1nc(NCCN2CCOCC2)c2ccccc2n1	-4%	·	·	2%	·	·
COc1cc(OC)c2c(=O)c(-c3ccccc3)coc2c1	-6%	·	·	11µM*	·	·
Cc1cc(C)nc(N/N=C/c2ccc3c(c2)OCCO3)n1	-6%	?	11%	22%	14%	19µM*
COc1cc(/C=N/NC(=O)/C(=C\c2ccc3c(c2)OCO3)NC(=O)c2ccccc2)ccc1O	2%	-2%	0%	-9%	-1%	?
COc1cccc(NC(=O)Cn2c(=O)n(Cc3ccc(C(=O)NCc4ccc(C)cc4)cc3)c(=O)c3ccccc32)c1	·	·	·	-11%	·	4%
O=C1c2ccccc2CC1Sc1nnc(-c2ccccn2)o1 (stereo not given)	5%	25%	8%	17%	17%	12µM*
Oc1ccc(-c2cc(-c3ccc(O)cc3)nc(-c3ccccc3)n2)cc1	·	-8%	4%	·	-3%	-14%
COC(=O)c1cc(NS(=O)(=O)c2ccc3c(c2)OCCO3)ccc1Cl	·	·	·	-21%	·	?
CC(C)CC(=O)Nc1ccc(C(=O)Nc2cccc(O)c2)cc1	-4%	?	?	·	30%	17µM*
CCN(CC)c1ccc(NC(=O)CN2C(=O)c3cccnc3Oc3ccccc32)c(C)c1	·	·	·	·	·	-8%
COc1ccc(C(=O)Nc2noc3ccccc23)cc1	·	·	·	?	·	0.24µM*
Cc1cc(/C=N/NC(=O)c2ccsc2)c(C)n1-c1cnccn1	-3%	?	?	24%	18%	19µM*
COc1ccc(OC)c(NC(=O)C(=S)NC2CCCCC2)c1	3%	1%	1%	-15%	-2%	?
